# The whole screen tested about 1,500 compounds, of which about 1,400 (93%) were called active. No rule for the calls is given here. So high a share suggests a set chosen from earlier hits. The list is a sample of the results. Results with a measured potency or affinity are listed apart.
# Assay: growth suppression of PTEN-null colon cells, dose response, cell-based, HCT116 PTEN knockout (AID 1047)
# Details: CellTiter-Glo, 60 h; series mostly up to 30 µM; viability: at the top concentration
row,SMILES,viability
1,CCOC(=O)c1c(C2COc3ccccc3O2)csc1NC(=O)c1ccccc1 (stereo not given),84.2% (inactive)
2,O=C(CSc1ncnc2c1nnn2-c1ccc(F)cc1)NCC1CCCO1 (stereo not given),86.8% (inactive)
3,COC(=O)Nc1nc2c(s1)CCCC2,96.2% (inactive)
4,Cc1cc(C)c2c(=O)n(CC(=O)NCCCN3CCOCC3)sc2n1,90.3% (inactive)
5,CN1/C(=C\C(=S)NC(=O)c2ccc([N+](=O)[O-])cc2)C(C)(C)c2ccccc21,87.3% (inactive)
6,COc1ccc(NC(=O)CCCn2c(=O)c3sccc3n(Cc3ccccc3)c2=O)cc1,94% (inactive)
7,COC(=O)C1=C(C)N(Cc2ccco2)C(=O)N[C@@H]1c1cccc(C(F)(F)F)c1,84.9% (inactive)
8,CC(C)(C)c1ccc(CNc2ccc([N+](=O)[O-])cn2)cc1,95% (inactive)
9,Cc1cc(Nc2ccccc2)nn1C(=O)c1ccccc1,91.5% (inactive)
10,O=C(NCCOc1ccccc1)C(c1ccccc1)c1ccccc1,98.4% (inactive)
11,COc1ccc(C(=O)CCN2CCCCCC2)cc1,85.5% (inactive)
12,CCCCNS(=O)(=O)c1ccc2nc(-c3cccnc3)cc(C(=O)NC3CC3)c2c1,89.9% (inactive)
13,CCN(CC)S(=O)(=O)c1ccc(-c2nnc(SCc3nnc(-c4ccccc4)o3)o2)cc1,90.7% (inactive)
14,C=C1C(O)C[C@H]2C(=C)CCC3[C@H](OC(=O)[C@]3(O)CO)[C@@H]12 (stereo not given in full),97.3% (inactive)
15,O=S(=O)(c1cccc2ccccc12)N1CCSC1,99.6% (inactive)
16,COCCn1c(=NC(=O)CSCC(=O)Nc2cc(C)on2)sc2cc(C(=O)OC)ccc21,99.8% (inactive)
17,O=C(CCNc1cc(Cl)cc(Cl)c1)c1ccco1,92.8% (inactive)
18,c1ccc(-c2cc3n(c2)CCc2ccccc2-3)cc1,87.2% (inactive)
19,[N-]=[N+]=NC1C[C@H](n2ccc(=O)[nH]c2=O)O[C@@H]1CO (stereo not given in full),102% (inactive)
20,O=C(Nc1cccc(C(F)(F)F)c1)NC1CCCCC1,83.1% (inactive)
